# High-throughput results from PubChem BioAssay.
# A selection: hits, their analogues and other compounds. The true share with any hit is near 2.3%.
# PLC-gamma1 inh – PLC-gamma1 (human) inhibition, primary screen; inhibition, % at 12.2 µM; P19174; 370,000 tested, 0.84% active; purified PLC-gamma1, fluorogenic substrate, fluorescence; in the data active means inhibition above about 9.5%
# LEDGF integ inh – blocks HIV-1 LEDGF/p75-dependent DNA integration | TR-FRET IN-LEDGF/p75 DNA integration, Eu/Cy5 | inhibition, % at 3.7 µM | 370,000 tested, 0.64% active | AID 743269;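 active means inhibition above the screen-wide mean plus 3 SD, cut at about 13% in these data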;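 further: signal is the Cy5 over europium emission ratio at 671 and 618 nm; 0% = plate median of compound wells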
# PLC-beta3 inh – blocks human PLC-beta3 enzyme activity. Purified PLC-beta3, fluorogenic substrate, fluorescence. inhibition, % at 12.2 µM. 370,000 tested, 0.18% active. AID 720704;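 further: 0% = median of compound wells on plate and 100% = full blocker control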
# MBD2 inh – MBD2-methylated oligo binding inhibition; TR-FRET, MBD2 binding to methylated oligonucleotide; inhibition, % at 4.4 µM; 370,000 tested, 0.31% active; in the data active means inhibition above about 13%
# Target sequence (Q9UBB5 whole entry, looked up): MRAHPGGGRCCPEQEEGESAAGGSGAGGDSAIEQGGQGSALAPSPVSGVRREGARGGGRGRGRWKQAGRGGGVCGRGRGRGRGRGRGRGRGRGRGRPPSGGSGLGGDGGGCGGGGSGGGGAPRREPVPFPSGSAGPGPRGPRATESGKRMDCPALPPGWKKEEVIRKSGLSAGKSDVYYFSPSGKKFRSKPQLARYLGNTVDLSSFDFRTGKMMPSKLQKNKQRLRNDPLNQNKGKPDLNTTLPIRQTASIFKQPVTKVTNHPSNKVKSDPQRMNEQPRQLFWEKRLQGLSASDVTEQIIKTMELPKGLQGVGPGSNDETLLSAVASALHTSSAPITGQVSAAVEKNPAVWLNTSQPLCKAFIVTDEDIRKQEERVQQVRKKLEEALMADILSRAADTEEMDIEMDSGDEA
# UHRF1 MBD2 ctr – human UHRF1 methylated DNA binding inhibitors; Q96T88; UHRF1 binding to methylated oligo, TR-FRET; inhibition, % at 4.4 µM; 370,000 tested, 0.75% active; in the data active means inhibition above about 21%;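 further: UHRF1 SRA domain binding a hemimethylated CpG hairpin DNA probe; 0% = median of test compound wells and 100% = reference inhibitor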
# PLCg1 ctr – counter-screen for PLC-beta3 inhibitors: inhibitors of human PLC-gamma1; shares compounds with PLC-gamma1 inh; purified PLC-gamma1, fluorogenic substrate, fluorescence; inhibition, % at 12.3 µM; 3,300 tested, 3.1% active; in the data active means inhibition above about 9.5%
# PLCbeta3 conf – confirmation of human PLC-beta3 inhibitors | shares compounds with PLC-gamma1 inh | purified PLC-beta3, fluorogenic substrate fluorescence | inhibition, % at 12.3 µM | 3,300 tested, 1% active | AID 743261
# * marks the source's active call; other numbers are inactive results; · = no result given. Unless noted, no stated cut-off is given here; in the data, active means inhibition above about 11%; inactive means the rest.
SMILES,PLC-gamma1 inh,LEDGF integ inh,PLC-beta3 inh,MBD2 inh,UHRF1 MBD2 ctr,PLCg1 ctr,PLCbeta3 conf
O=C(Nc1ccc(NC(=O)c2ccccc2Cl)c(Cl)c1)c1ccccn1,-2,3,-2,5,1,·,·
CC1Cc2ccccc2N1C(=O)CSc1nc(-c2ccco2)cc(C(F)(F)F)n1 (centres undefined),13*,6,1,-2,10,-2,0
CCN1CCN(C(=O)CN(CCc2ccccc2)S(C)(=O)=O)CC1,9.9*,1,3,-4,5,-6,0
O=c1[nH]nc(-c2ccc(NCCCO)c([N+](=O)[O-])c2)c2ccccc12,13*,3,3,-26,-18,-2,-6
Cc1c(C(=O)Nc2cccc(Cl)c2)c2ccccn2c1CCc1ccncc1,-97,0,-124,0,-1,·,·
O=C(Nc1cccc(Cl)c1)OCCN1CCCC12CCC(c1ccccc1)CC2 (centres undefined),-3,-1,-3,-4,-1,·,·
CC(=O)Nc1cc(S(=O)(=O)Nc2ccccc2)c(C)cc1C,0,10,5,-2,3,·,·
C/C(=N\N=C(/N)SC1CC(=O)N(c2ccc(Cl)cc2)C1=O)c1cccs1 (centres undefined),9.9*,-2,3,-2,0,5,6
COC(=O)c1cn(-c2ccc3c(c2)[C@]2(CC(=O)N(C)C2c2ccccc2)C(=O)N3CC(C)C)nn1 (some centres undefined),-2,-3,1,-1,0,·,·
O=C(Cc1ccc(Cl)c(Cl)c1)Nc1ccc(S(=O)(=O)Nc2ccon2)cc1,1,4,-7,9,2,·,·
CCOC(=O)c1c(C)nc(C)c(C(=O)OCC)c1-c1ccc(Br)cc1,12*,4,6,-1,5,-5,-2
O=C(NCc1ccc(F)cc1)C(C(=O)NCc1ccc(F)cc1)c1ncc(C(F)(F)F)cc1Cl,13*,1,8,0,1,-1,1
O=c1c2cc3cccnc3nc2ncn1CCc1c[nH]c2ccccc12,-24,6,-31,-8,-2,·,·
CCCCOCCCNC(=O)N[C@H](C(=O)OC)C(C)C,3,-3,3,5,-3,·,·
O=C(N/C(=C/c1ccccc1)C(=O)N1CCCCC1)c1ccccc1,0,-3,-7,4,4,·,·
O=C(NCCc1ccc(F)cc1)c1ccc2c(c1)ncn2C1CCCCC1,-2,-3,-1,-1,0,·,·
O=C(Nc1sc2c(c1-c1nc3ccccc3s1)CCNC2)C(F)(F)F,-161,-3,-200,-2,-57,·,·
CCC[C@H]1[C@@H](OC(=O)NCc2ccc(C)o2)CC[C@@]23CCCN2C(=O)CCC[C@@H]13,-2,1,-2,-4,-1,·,·
Oc1ccccc1C=Nn1c(-c2ccccc2F)n[nH]c1=S,-7,3,-9,-2,3,·,·
CSc1cc(SC)ncn1,5,-7,12*,-3,0,-6,-1
CCOc1ccc(NC(=O)CSCc2cnn(-c3ccccc3)c2-n2cccc2)cc1,10*,0,-5,4,0,1,-7
COC(=O)c1ccc(N2C(=O)C3CC=CC(C)C3C2=O)cc1 (centres undefined),10*,6,4,-1,3,-4,-2
C=CCn1c(-c2csc(-c3ccc(Cl)cc3)n2)n[nH]c1=S,9.8*,-7,8,-2,-1,-11,-10
CCCCOCCCNC(=O)C[C@@H]1C(=O)N2CCCC3=C2[C@@]1(C(=O)OC)CCCC3,-2,-1,2,-4,1,·,·
CCSc1ccc([C@@H]2[C@H]3C(=O)N(C)C(=O)[C@H]3[C@]3(C(=O)OC)CCCCN23)cc1,10*,0,3,-2,9,-6,-4
SMILES,PLC-gamma1 inh,LEDGF integ inh,PLC-beta3 inh,MBD2 inh,UHRF1 MBD2 ctr,PLCg1 ctr,PLCbeta3 conf
CN(C)c1ccccc1C(=O)N1CCCC(C(=O)c2ccc3ccccc3c2)C1 (centres undefined),2,-9,-5,-1,1,·,·
CCOc1cc(C(=O)N/N=C/c2ccoc2)cc(OCC)c1OCC,-3,-1,-9,2,-2,·,·
COC(=O)[C@]12C[C@H](CC(=O)NCc3cccc(C(F)(F)F)c3)C(=O)N(Cc3ccc(Cl)cc3Cl)C1=C[C@H](C1CCCC1)O[C@@H]2C,0,-3,3,1,0,·,·
Cc1ccccc1Cn1cc(CN2[C@@H](Cc3ccccc3)COc3cc(Br)ccc3S2(=O)=O)nn1,0,-1,-3,2,2,·,·
CCOC(=O)N1CCN(C(=O)/C(=C\c2cccs2)NC(=O)c2cccs2)CC1,10*,-2,1,2,6,6,8
O=C(CNS(=O)(=O)c1cccs1)N1CCN(c2ncccn2)CC1,-2,-1,-3,0,3,·,·
COc1ccc(CN2C(=O)CCCC2(C)c2nnnn2-c2ccc3c(c2)OCCO3)cc1 (centres undefined),0,-2,0,4,-1,·,·
CN(C)S(=O)(=O)c1cc(C(=O)NCC2CCCO2)c(Cl)cc1Cl (centres undefined),9.5*,2,6,1,1,-1,3
COC(=O)C1CCCN1C(=O)COc1ccc(Br)cc1Cl (centres undefined),14*,4,8,1,0,-8,-118
CCOC(=O)[C@]12CCCCC/C=C\1N(Cc1ccc(OC)cc1)C(=O)[C@H]2CC(=O)N1CCC(c2ccccc2)CC1,7,6,6,-2,3,·,·
O=C1NC[C@@H](Cc2ccc(O)cc2)N(CCc2cc(C(F)(F)F)cc(C(F)(F)F)c2)C1=O,6,2,11*,-7,0,4,3
CC1CC(C)CN(C(=O)c2ccc(CSc3nc4ccncc4[nH]3)cc2)C1 (centres undefined),9,1,14*,-9,34*,-10,-4
CC(=O)Nc1cc(S(=O)(=O)Nc2ccccc2C)c(C)cc1C,9.8*,1,6,-2,1,-2,3
